Measurements reported in PubChem BioAssay (NCI).
Values joined by “and” are separate entries in the source; they are usually repeats but may differ in a detail not shown here. Identical values can stand only once. The panel holds about 79,000 compounds, 15% with a hit somewhere; the sample as a whole holds those more often. A number with no mark means an inactive call. Active and inactive are the calls of the source. Rule as the data show it: active = growth inhibition above about 70%; inactive = the rest.

assay: NCI Yeast Anticancer Drug Screen. Data for the rad50 strain (AID 155);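 also: 0% = growth of vehicle-only cultures of the same strain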; details: S. cerevisiae rad50 strain growth inhibition; at 50.0 µM (retest, dose inferred, filed as 5.0); active compounds read high
Procedure, shortened: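 Yeast carrying a defined DNA repair defect were exposed to test compounds, and growth was compared with vehicle-treated controls to give percent inhibition.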

| SMILES | growth inhibition |
| --- | --- |
| O=c1[nH]cnc2[nH]cc(CN3CCCCC3)c12 | 21% |
| NCCBr | -26% |
| CSc1ncc(COP(=S)(OCc2cnc(SC)nc2N)OCc2cnc(SC)nc2N)c(N)n1 | -2% |
| O=[N+]([O-])c1ccc(O)c(Cl)c1 | 41% |
| CCN(CC)CC(=O)c1ccc2c(ccc3ccccc32)c1 | 98% (active) |
| Cc1ccc([C@H]2N[C@@H]2c2ccccn2)cc1 | -22% |
| CCC1(C2=CCCCC2)C(=O)NC(=S)NC1=O | 62% |
| Cn1cnc(C(=N)[Se])c1N | 94% (active) |
| CCOC(=O)NC(=S)[S][Sb]([S]C(=S)NC(=O)OCC)[S]c1nc2ccc(N=Nc3ccc(NS(=O)(=O)c4ccc(NC(=O)C(N5CC5)(N5CC5)N5CC5)cc4)cc3)cc2s1 | 99% (active) |
| COc1ccccc1/C=C(/C)[N+](=O)[O-] | 99% (active) |
| O=c1oc2ccccc2c(O)c1C(c1ccc(OCc2ccccc2)cc1)c1c(O)c2ccccc2oc1=O | 7% |
| COc1cc(N(CCCl)CCCl)ccc1C=Nc1cccc(Cl)c1 | 45% |
| O=[N+]([O-])c1cc2c([N+](=O)[O-])cccc2o1 | 98% (active) |
| ClCCN(CCCl)c1ccc(C2N(Cc3ccc(N(CCCl)CCCl)cc3Cl)CCCN2Cc2ccc(N(CCCl)CCCl)cc2Cl)cc1 | 99% (active) |
| CCN(Cc1ccccc1)CC(O)c1ccc(Cl)c(Cl)c1 (centres undefined) | 99% (active) |
| FC1(F)C(Cl)=[C]([Hg][C]2=C(Cl)C(F)(F)C(F)(F)C(F)(F)C2(F)F)C(F)(F)C(F)(F)C1(F)F | 98% (active) |
| CCn1c(O)c(C(=O)NC(C)c2ccc([N+](=O)[O-])cc2)c(=O)n(CC)c1=S (centres undefined) | 91% (active) |
| CC(=O)[O][Hg][c]1ccccc1N | 60% |
| CCC[CH2][Sn]1([CH2]CCC)[O]Cc2nc(C)ccc2[O]1 | 92% (active) |
| CCCCCCCCCCCCC(=O)[O][Hg][c]1ccccc1 | 99% (active) |

| SMILES | growth inhibition |
| --- | --- |
| CN(C)CC1CC2C3CC=C4CC(O)CCC4(C)C3CCC2(C)C1=O (centres undefined) | 78% (active) |
| CC(=O)O.CC(=O)[O-].CC(=O)[O-].[Co+3].[NH-]CC[NH-].[NH-]CC[NH-] | 94% (active) |
| Nc1nc(CCl)cs1 | -5% |
| CC1=CCC2(C)C3CCC4(C)C(O)CCC4C3CCC2(C)C1 (centres undefined) | 90% (active) |
| CC1CCC2(NC1)OC1CC3C4CC=C5CC(O)CCC5(C)C4CCC3(C)C1C2C (centres undefined) | 98% (active) and 99% (active) |
| CCN1CCC(O)(c2ccc(Cl)c(Cl)c2)C(C(=O)c2ccc(Cl)c(Cl)c2)C1 (centres undefined) | 99% (active) |
| O=C(c1ccccc1)c1c(CC(O)c2ccccn2)n(C(=O)c2ccccc2)c2ccccc12 (centres undefined) | 88% (active) |
| CC(O[Si](c1ccccc1)(c1ccccc1)C(C)(C)C)[C@H](NC(=O)OC(C)(C)C)C(=O)O (some centres undefined) | 58% |
| CC(C)=CC1CC(C)C2(CCC3(C)CC4C(C(=O)CC4(C)O)/C(C=O)=C\CC32)O1 (centres undefined) | 100% (active) |
| CC(=O)O[C@H]1C[C@@H]2OC3C=C(C)CCC3(C)[C@@]1(C)[C@@]21CO1 (some centres undefined) | 99% (active) |
| O=C1NC(=O)C([N+](=O)[O-])C(=O)N1 | -5% |
| N#C[S-].[Nd+3].c1ccc(-c2ccccn2)nc1.c1ccc(-c2ccccn2)nc1.c1ccc(-c2ccccn2)nc1 | 99% (active) |
| CC(=O)Nc1ccccc1[As](O[As](c1ccccc1)c1ccccc1NC(C)=O)c1ccccc1 (centres undefined) | 99% (active) |
| Oc1cccc[c]1[Hg][Cl] | 99% (active) |
| Nc1nc(N)c(-c2ccc(Cl)c(Cl)c2)c(CCc2ccc(CNC(=O)Nc3ccc(S(=O)(=O)F)cc3)cc2)n1 | 28% |
| C1CC[N-]CC1.CC(=N\O)/C(C)=N/O.CC(=N\O)/C(C)=N/O.OC1[CH-]CCCC1.[Co+2] | 20% |
| CC(=O)OC1C2(CC3N4C(=O)C5(CO)SSC4(CC31O)C(=O)N5C)OC(C)C(C)(C)C2=O (centres undefined) | 99% (active) |
| C[C@H]1C/C=C/[C@H]2[C@@H]3O[C@]3(C)[C@@H](C)[C@H]3[C@H](Cc4ccccc4)NC(=O)[C@]32OC(=O)O/C=C/[C@@](C)(O)C1=O | 30% |
| C1CC[N-]CC1.[Cl][Au]([Cl])[Cl] | 93% (active) |
